Source: PubChem
FBW7 act = activators of human E3 ligase FBW7. Q969H0. AlphaScreen FBW7–phospho-cyclin E peptide binding, activator screen. normalized activity (activation), % at 26.1 µM. 0.13% of 650,000 active. AID 1259310; in the data active = normalized activity above about 1.9%;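 note: purified mutant Fbw7 with reduced substrate affinity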
TEAD-YAP inh = TEAD-YAP interaction inhibition | 1.4% of 640,000 active | inhibition, % at 9.12 µM | AID 1259422 | HEK-TIYL cells, TEAD-Gal4/YAP UAS-luciferase luminescence; in the data active = inhibition above about 32%;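 note: 0% = median of test compound wells and 100% = reference inhibitor wells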
GPR151 ag = activates the human receptor GPR151 | PathHunter beta-arrestin GPR151 cells, luminescence | activation, % at 11.2 µM | 1% of 650,000 active | AID 1508602; in the data active = activation above about 4.9%;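 note: 0% = median of compound wells and 100% = cells with positive control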
MITF primary = blocks human microphthalmia-associated transcription factor | inhibition, % at 2.6 µM | AlphaScreen MITF homodimerization, bead proximity signal | 0.91% of 650,000 active | O75030; in the data active = inhibition above about 50%;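 note: 0% = vehicle wells with protein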
GPR151 confirm = confirmation of human GPR151 activators; 6,700 tested, under 10 active; AID 1508609; GPR151 PathHunter beta-arrestin cells, luminescence, 90 min; % of EA-reagent control over plate median; shares compounds with GPR151 ag; activation, % at 11.2 µM;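 active = mean percent activation across replicates above the confirmation screen cutoff of 4.91%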
GPR119 counter = activates human GPR119 in a GPR151 counter-screen | shares compounds with GPR151 ag | GPR119 PathHunter beta-arrestin cells, luminescence, 90 min; 0 = compound-well median, 100 = enzyme-acceptor control | activation, % at 11.2 µM | 0.3% of 6,700 active | AID 1508611;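 active = mean percent activation in the counterscreen above 29.09%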;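 note: counterscreen on off-target GPR119 to flag nonselective hits from the GPR151 activator screen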
Target sequence (Q8TDV5 whole entry, looked up): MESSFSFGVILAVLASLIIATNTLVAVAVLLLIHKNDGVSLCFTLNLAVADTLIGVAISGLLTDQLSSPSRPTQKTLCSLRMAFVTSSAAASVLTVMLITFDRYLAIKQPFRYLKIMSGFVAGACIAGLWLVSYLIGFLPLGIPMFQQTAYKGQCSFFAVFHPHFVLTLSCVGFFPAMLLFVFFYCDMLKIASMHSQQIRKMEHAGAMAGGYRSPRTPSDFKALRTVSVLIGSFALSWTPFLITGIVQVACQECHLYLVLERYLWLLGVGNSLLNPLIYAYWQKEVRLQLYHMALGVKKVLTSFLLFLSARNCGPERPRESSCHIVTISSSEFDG
The depositor's hits bear a star; / = no result given. Sampled rows, rich in hits. Any-hit rate of the full collection: about 3.4%.

SMILES	FBW7 act	TEAD-YAP inh	GPR151 ag	MITF primary	GPR151 confirm	GPR119 counter
CC(C)c1nc(CNCc2c(C(=O)N3CCCN(C)CC3)nc3sccn23)cs1	0	-1	6.9*	10	0	1
Cc1nc2sccn2c(=O)c1S(=O)(=O)N1CCC(Cc2ccccc2)CC1	0	-4	6.2*	5	0	0
CC(C)c1nnc(C2CCN(C(=O)Cn3c(=O)oc4ccccc43)CC2)o1	0	11	9.7*	-11	1	0
CC1=NN(c2ccccc2)C(=O)/C1=C\c1cc([N+](=O)[O-])c(Cl)cc1Cl	0	8	-1	2	/	/
Cc1cc(C(=O)N/N=C\c2ccc(Cl)cc2Cl)c(C)o1	0	-4	-2	12	/	/
COc1cc(C(=O)N2N=C(C3CC3)CC2(O)C(F)(F)F)cc(OC)c1OC (stereo unspecified)	0	10	-1	-1	/	/
CN1c2ccccc2N(C)C1c1cccc(O)c1	0	2	0	5	/	/
O=CN1CCn2c3c(c(=O)c4cc(C5CCCCC5)ccc42)CCC31 (stereo unspecified)	0	-14	7.3*	11	0	-6
CC1CC(C)CN(c2ccc(N3C(=O)CC(C)C3=O)cc2[N+](=O)[O-])C1 (stereo unspecified)	0	1	6.5*	5	0	1
NC(=O)c1ccccc1NC(=O)CCn1c(=O)oc2ccccc21	0	4	5.0*	4	0	7
COc1ccccc1C(=O)Nc1cccc(N2CCC(NCC3(O)CCCCC3)CC2)c1	0	6	-1	7	/	/
C=C1c2cc(OC)ccc2NC(=O)N1CC	0	12	5.5*	-7	-1	-16
CC(C)(C)C1CCc2c(sc3nc(Cc4ccccc4)[nH]c(=O)c23)C1 (stereo unspecified)	0	-1	0	4	/	/
CCN(CC)CC(=O)Nc1cccc(I)c1	0	8	0	-22	/	/
CC(NS(=O)(=O)c1cc(Cl)ccc1Cl)C(N)=O (stereo unspecified)	0	-2	5.2*	6	0	-2
COc1ccc(C(=O)/C=C/Nc2ccccc2)cc1OC	0	-65	0	1	/	/
CCOC(=O)c1c(NC(=O)c2ccc(-c3cccc(Cl)c3C)o2)sc2c1CCCC2	0	-5	2	6	/	/
CCOc1cccc2cc(-c3csc(Nc4ccccc4Cl)n3)c(=O)oc12	0	7	2	0	/	/
CC1=C(C(=O)N2CCOCC2)C(c2ccc(Cl)c([N+](=O)[O-])c2)C2=C(CC(C)(C)CC2=O)N1 (stereo unspecified)	0	2	0	7	/	/
CC(=O)C1=NN(c2ccccc2)C(c2ccccc2OCc2ccc(Cl)cc2)N1c1ccc(Cl)cc1 (stereo unspecified)	0	1	-2	-26	/	/
O=C(CSCC(=O)N1CCCCC1)Nc1nc(-c2ccc(Cl)s2)cs1	0	-24	6.1*	1	0	7
O=C1OCC(CO)(CO)N=C1NNc1ccc([N+](=O)[O-])cc1	0	11	-1	3	/	/
COC(=O)c1cc(CNC(=O)C(C)C)cc(NS(=O)(=O)c2ccccc2Cl)c1	0	-9	5.6*	-7	0	17
Cc1ccc(C(=O)NC(C(=O)O)C(C)C)cc1 (stereo unspecified)	0	9	7.8*	9	0	-3
COc1ccc(-c2cc(C(=O)NN)c3cc(Br)ccc3n2)cc1	0	1	5.0*	12	-1	-7
Cc1ccc(C(=O)Cn2cncn2)cc1	0	4	2	2	/	/
c1ccc2oc(NC3=NCN(C4CCCCC4)CN3)nc2c1	0	-13	9.9*	-9	1	4
O=C(NCc1ccccc1)c1ccc(OCc2ccccc2)cc1	0	5	-1	-5	/	/
CCOC(=O)C1=C(C#N)C(C)(C)OC1=O	0	-1	2	1	/	/
Fc1ccc(C(c2nnnn2Cc2ccco2)N2CCN(Cc3ccccc3)CC2)cc1 (stereo unspecified)	0	-2	5.8*	-1	0	-2
